Results reported in the supplement of paper PMC3334620.
In all, about 33,000 sequences were measured (“E-score (-0.5 to 0.5)”: median about -0.021, highest 2% from about 0.32 on). This excerpt belongs to a sample that is enriched for the highest values.

Each sequence was assayed against T1, Zap1 (UniProt P47043) (assay: PBM E-score (8-mer binding enrichment) (E-score (-0.5 to 0.5)); higher = stronger / more preferred TF binding). Conditions: protein concentration: 200 nM; construct: GST-full length.
T1 sequence: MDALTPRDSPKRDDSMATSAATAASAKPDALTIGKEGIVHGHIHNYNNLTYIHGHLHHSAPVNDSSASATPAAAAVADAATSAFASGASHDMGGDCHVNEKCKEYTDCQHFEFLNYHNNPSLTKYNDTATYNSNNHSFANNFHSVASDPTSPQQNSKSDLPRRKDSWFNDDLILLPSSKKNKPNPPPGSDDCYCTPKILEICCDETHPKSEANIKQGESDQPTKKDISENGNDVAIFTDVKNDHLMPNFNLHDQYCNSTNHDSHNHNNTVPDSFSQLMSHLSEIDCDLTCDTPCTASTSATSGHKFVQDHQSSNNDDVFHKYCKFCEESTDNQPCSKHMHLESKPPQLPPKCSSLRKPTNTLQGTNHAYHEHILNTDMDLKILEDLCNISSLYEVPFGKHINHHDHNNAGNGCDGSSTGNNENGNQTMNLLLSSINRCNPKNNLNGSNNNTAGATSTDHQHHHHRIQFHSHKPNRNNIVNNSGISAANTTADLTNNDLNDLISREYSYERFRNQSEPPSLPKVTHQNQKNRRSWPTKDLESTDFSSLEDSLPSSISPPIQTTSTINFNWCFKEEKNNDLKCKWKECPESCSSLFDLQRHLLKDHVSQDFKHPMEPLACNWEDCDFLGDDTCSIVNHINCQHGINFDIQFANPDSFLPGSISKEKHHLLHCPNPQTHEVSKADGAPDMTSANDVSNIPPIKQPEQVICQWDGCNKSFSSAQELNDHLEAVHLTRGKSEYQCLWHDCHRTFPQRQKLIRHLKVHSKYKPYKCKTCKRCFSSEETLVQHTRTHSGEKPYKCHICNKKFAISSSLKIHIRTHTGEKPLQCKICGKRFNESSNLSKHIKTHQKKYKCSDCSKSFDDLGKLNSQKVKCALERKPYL
Description: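 Universal 'all 10-mer' protein binding microarrays (Agilent AMADID 015681) probed with GST-tagged S. cerevisiae TFs (full-length or DBD) made by in vitro transcription/translation (PURExpress), about 100-200 nM. Bound TF was detected with fluorescent anti-GST. Each ungapped 8-mer (which stands for itself and its reverse complement) is scored by the PBM enrichment score (E-score), a modified Wilcoxon-Mann-Whitney statistic from -0.5 to +0.5, computed with the Universal PBM Analysis Suite. Scale: above 0.35 generally sequence-specific binding.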

Sequence	PBM E-score
AGGAACCC	0.104
AGGTTGGG	0.232
AATCACAC	0.0533
AGTGGTTC	0.129
TAACCGGA	0.364
GGTTACCA	0.468
ACGCAAAA	-0.024
TCGCGAGA	0.117
AGATACCG	0.0651
ATGGTAAA	0.0888
AAAGGGCT	0.00434
CCTTATAC	0.0827
CCACAAAA	0.237
ACGGTTAT	0.414
AAGTTATG	0.181
GCCCACAC	-0.102
AGTAACCA	0.387
CACCACAA	0.147
AACCCCCA	-0.0716
AGTGCACG	-0.151
GTGATGTA	0.013
GAACAAGC	-0.175
ACGACCCG	0.0256
GCTGCTTA	0.0693
AGAACCCT	0.321

Sequence	PBM E-score
GCGTTACC	0.0732
GGGTAAAA	0.306
AACCATTA	0.365
GATGACCC	0.403
CACTAGCA	-0.00655
ACCATAAT	0.255
ACAGGTTC	-0.12
CCAGGGGA	-0.0512
TACTTGCA	0.0221
GTCTTCTA	-0.0319
AGTCTGAT	-0.0553
GCAGTTAC	0.109
ACGAGAGT	-0.197
CGTAGTTA	0.177
GCTGGTTA	0.329
GCGGGGTA	0.293
AGGGGTAC	0.398
GTCGTAAC	0.256
CGCCCAGC	-0.209
AGCAATGC	-0.0926
ACGCATAC	-0.101
AACGTTGC	-0.161
GAGCAACC	0.0661
ATCGCTCA	-0.0114
GCGGTAAC	0.32

Sequence	PBM E-score
ACCGCAAA	0.205
AAACCACA	0.184
AACTAAGA	0.0908
AAATGACC	0.317
ATCCTGAG	-0.0542
CCTCCCAG	-0.291
CGACAACA	0.0946
ATGGGGTC	0.284
ACCTTGCT	0.218
ATTTGTCC	-0.0674
GAGACAAA	-0.173
CGTGGCCA	0.0519
CTCCTGTA	-0.0674
GAAGGAGA	-0.122
CTGGGTAA	0.185
GCTATCGA	-0.0297
AGGGAGAG	-0.0798
ATAACCAA	0.437
GCACTGAA	-0.136
AGGCTGTC	-0.202
ATAACCGC	0.459
CTGTGGAA	-0.0936
GGCTAGCC	-0.248
GATAACCA	0.426
AGAACCCA	0.19

Sequence	PBM E-score
CACCCTTC	0.135
CGTTACTA	0.0809
CATACCCC	0.348
CACCCTCA	0.257
GAGAGCAC	-0.00012
GCATTAGC	-0.151
AATATCCT	0.00302
TGGATTAA	0.0758
CATGCCAC	-0.227
AATTAACT	0.0482
ACAACCAA	0.267
AGATCGCA	-0.127
TATAACCA	0.45
AATGTCGT	-0.0154
ATGAGCAT	0.049
CAGAAGCC	-0.173
CCATCAAA	0.0846
GTTAACCA	0.338
AAAGGGGC	-0.00977
GGCAAATA	-0.0519
GCTTAAAC	-0.0479
AGCAAGCA	-0.167
ACTAAATG	-0.036
ATGTAACG	0.0833
AAGTTGTA	0.112

Sequence	PBM E-score
GGAACCGA	-0.0122
ATGGGTAC	0.328
GAGCGTGC	-0.173
TACTGGGA	0.0284
CCAGGGCA	-0.123
GAAGGGAA	-0.194
GAGGTTCC	0.223
CAGTAACG	0.0273
AACTGCCG	-0.0311
CAACCCGA	0.355
CACCCTCC	0.326
AAGTTACT	-0.0263
CAAACCAC	0.0159
CTGTAACA	0.00661
AGCGATGG	-0.195
AGGGTTTA	0.315
CTTGTGAC	0.0651
AGGGTGGG	0.334
ATTAACAG	-0.102
GTTGAGAA	-0.027
AGGAACCA	0.0162
ATCGTTCA	0.092
CTAGTCTA	-0.0327
AGAACCTA	0.0497
ATCCTAAG	-0.00974

Sequence	PBM E-score
CAAAACCA	0.311
GGGGGTAC	0.186
CAACGCGC	0.0876
AACCACAG	0.233
CAGGCTAG	-0.141
ACCTTATG	0.314
GTAGGTTA	0.39
GGGTAATA	0.348
GGGTCCAC	-0.0924
ACCTTTTC	0.254
AGTGCGAA	-0.172
CATCTTAA	-0.0359
AAAGGTAC	0.426
AGTAACGA	0.0604
CGGGGTAA	0.299
AAATAACG	0.042
CTATAATC	-0.017
AAAACCCC	0.276
GCTTCAGA	-0.167
CTGGTAAG	0.055
AACTGCGC	-0.0727
CAGGTTGG	0.0671
CCCACCCA	0.323
CTGTTGCA	0.201
ACCCCTTG	0.279

Sequence	PBM E-score
AGAGCGAA	-0.124
CCTTTAAG	0.237
ACACTGAA	0.111
CGGTTAAC	0.232
AGGTCACC	0.37
CAAAGAGG	0.0514
ACCATCGT	-0.0674
ACACCCTG	0.21
CATAGCTA	-0.113
CCTCGAGG	0.331
GATCGTAC	-0.069
AGGTAGTG	0.268
GGGGTCAC	0.428
ACAAGAGA	-0.043
TAGCTCGA	0.0239
TAGTTAAA	0.234
AGTGGTTG	0.312
ACCCTTAT	0.404
ACCCCACC	0.419
ATAGGTAA	0.323
GGTTGTGA	0.374
CGCAACCC	0.379
ATCGAATG	-0.106
GTAAAGGA	-0.0539
